An excerpt weighted towards active compounds, which were near 2.6% of everything screened.
p53 PUMA act = mutant p53 pathway reactivation; SW480 PUMA-promoter luciferase; activation, % at 9.98 µM; 1.5% of 28,000 active; AID 624151; in the data active means activation above about 52%
NFkB binder = binders of human NF-kappa-B p105; P19838; Small molecule microarray, anti-His fluorescence binding; calls only; 1.3% of 17,000 active; AID 624139;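 active means spot fluorescence over background significantly raised, with a chance value under 7% in all four replicate spots of the compound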;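 further: probe protein is his-tagged human p50 processed subunit at 1 µg/ml; raw spot fluorescence signals with no normalization applied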
p53 mut binder = binds human mutant p53 on microarray | 0.4% of 17,000 active | small molecule microarray binding, anti-GST fluorescence | calls only;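 active means compounds whose four printed spots each glow above background more than chance allows, each with a p-value under 7%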
STAT3 SMM = binders of human STAT3 | P40763 | Small molecule microarray, His-STAT3 binding, anti-His fluorescence | 0.2% of 17,000 active | calls only;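 active means compounds whose four printed spots each show fluorescence over background unusually high for their array block, chance value under 7%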
Target sequence (P40763 whole entry, looked up): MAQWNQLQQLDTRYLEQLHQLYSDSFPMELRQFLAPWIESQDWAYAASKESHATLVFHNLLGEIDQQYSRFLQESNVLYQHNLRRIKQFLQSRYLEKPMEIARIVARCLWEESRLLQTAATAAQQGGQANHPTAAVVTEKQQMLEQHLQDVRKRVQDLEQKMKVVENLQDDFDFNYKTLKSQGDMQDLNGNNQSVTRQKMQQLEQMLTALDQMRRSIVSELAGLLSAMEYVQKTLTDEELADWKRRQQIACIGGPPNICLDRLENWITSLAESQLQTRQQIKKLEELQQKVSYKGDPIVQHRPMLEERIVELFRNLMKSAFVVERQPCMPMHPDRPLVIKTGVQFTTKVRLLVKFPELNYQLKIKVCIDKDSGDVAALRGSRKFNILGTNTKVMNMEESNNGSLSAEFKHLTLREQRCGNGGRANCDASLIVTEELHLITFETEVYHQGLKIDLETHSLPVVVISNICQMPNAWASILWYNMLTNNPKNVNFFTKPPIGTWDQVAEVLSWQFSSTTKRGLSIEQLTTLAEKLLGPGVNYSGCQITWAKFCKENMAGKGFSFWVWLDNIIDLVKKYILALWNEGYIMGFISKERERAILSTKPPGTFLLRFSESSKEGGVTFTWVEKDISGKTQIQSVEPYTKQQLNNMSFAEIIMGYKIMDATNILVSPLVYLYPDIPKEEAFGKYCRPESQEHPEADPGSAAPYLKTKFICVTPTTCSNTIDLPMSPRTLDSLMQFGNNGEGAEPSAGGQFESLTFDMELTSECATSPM
c-Myc SMM = binds human c-Myc on microarray; P01106; small molecule microarray, His-c-Myc binding, anti-His fluorescence; calls only; 1.5% of 17,000 active;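 active means spot fluorescence over background with P-value below 7% in all four replicate spots, showing protein binding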;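 further: score is binary with 100 for all four spots passing and 0 otherwise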
Active calls of the source: *.

`CCc1ccccc1NC(=O)CCC(=O)O` gave p53 PUMA act 5.
Cc1ccc2nc(-c3cccc(Br)c3)cc(C(=O)NCc3cccnc3)c2c1 was read as p53 PUMA act 58*.
Screening CC(C)NC(=O)N(C)C[C@@H]1OCCCC[C@H](C)Oc2ccc(NC(=O)Nc3ccc(C(F)(F)F)cc3)cc2C(=O)N([C@H](C)CO)C[C@@H]1C returned p53 PUMA act -57, NFkB binder active, p53 mut binder inactive, STAT3 SMM inactive and c-Myc SMM active.
`CCOc1ccccc1N1C(=O)CN=C1Nc1nc(C)cc(C)n1` gave p53 PUMA act -1, NFkB binder inactive, p53 mut binder inactive, STAT3 SMM inactive and c-Myc SMM inactive.
Screening CC(C)NC(=O)N(C)C[C@@H]1OCCCC[C@@H](C)Oc2ccc(NC(=O)c3ccccc3)cc2C(=O)N([C@@H](C)CO)C[C@@H]1C returned p53 PUMA act 8, NFkB binder inactive, p53 mut binder inactive, STAT3 SMM inactive and c-Myc SMM inactive.
For NC(=O)NCC#Cc1ccc2c(c1)[C@]1(C(=O)N2)[C@H](C(=O)N2CCCCCCC2)[C@H]2C(=O)O[C@H](c3ccccc3)[C@H](c3ccccc3)N2[C@@H]1c1ccccc1OCCO the results were NFkB binder inactive, p53 mut binder active, STAT3 SMM inactive and c-Myc SMM active.
For Cc1ccc2nc(-c3ccc(NC(=O)CSc4nnc(C)s4)cc3)sc2c1 the results were p53 PUMA act -63.
Screening Cc1noc(C)c1S(=O)(=O)Nc1ccc2c(c1)CC(=O)N([C@H](C)CO)C[C@H](C)[C@@H](CN(C)Cc1ccc(-c3ccccc3)cc1)O2 returned p53 PUMA act -3, NFkB binder inactive, p53 mut binder inactive, STAT3 SMM inactive and c-Myc SMM inactive.
For Nc1nnc(SCC(=O)N2CCc3ccccc32)n1-c1ccccc1 the results were p53 PUMA act -1.
`C[C@@H]1CN([C@H](C)CO)C(=O)CCCn2cc(nn2)CO[C@H]1CN(C)C(=O)OCc1ccccc1` gave p53 PUMA act -2, NFkB binder inactive, p53 mut binder inactive, STAT3 SMM inactive and c-Myc SMM inactive.
COC(=O)c1cccc(-n2c(CCC(=O)O)ccc2-c2cccs2)c1 was read as p53 PUMA act 63*, NFkB binder inactive, p53 mut binder inactive, STAT3 SMM inactive and c-Myc SMM inactive.
Screening Cc1ccc(C(=O)CC(C(=O)O)n2ccc(C)n2)cc1 (stereo unspecified) returned p53 PUMA act -8, NFkB binder active, p53 mut binder inactive, STAT3 SMM inactive and c-Myc SMM active.
`C[C@H]1CCCCO[C@H](CN(C)C(=O)c2ccccc2)[C@@H](C)CN([C@@H](C)CO)C(=O)c2cc(NC(=O)Nc3ccc4c(c3)OCO4)ccc2O1` gave p53 PUMA act -25, NFkB binder inactive, p53 mut binder active, STAT3 SMM inactive and c-Myc SMM inactive.
CC(C)NC(=O)Nc1ccc2c(c1)C(=O)N([C@@H](C)CO)C[C@@H](C)[C@H](CN(C)Cc1ccccc1)OCCCC[C@H](C)O2 was read as p53 PUMA act 7, NFkB binder active, p53 mut binder inactive, STAT3 SMM inactive and c-Myc SMM active.
Screening CSc1cccc(NC(=O)CSc2nnc(-c3cccc(C)c3)o2)c1 returned p53 PUMA act 103*.
For COC(=O)C1=C2CC[C@H](CO)NC(=O)N[C@H](Cc3ccccc3)C(=O)NCc3cn(nn3)C[C@@H](Cc3ccccc3)NC(=O)c3oc(c(C(=O)OC)c3C(=O)OC)CC[C@H](CO)NC(=O)N[C@H](Cc3ccccc3)C(=O)NCc3cn(nn3)C[C@@H](Cc3ccccc3)NC(=O)C(=C1C(=O)OC)O2 the results were NFkB binder inactive, p53 mut binder inactive, STAT3 SMM active and c-Myc SMM inactive.
Screening C[C@@H]1CCCCO[C@H](CN(C)C(=O)Nc2ccccc2)[C@@H](C)CN([C@@H](C)CO)C(=O)c2cc(NC(=O)Cc3ccccc3)ccc2O1 returned p53 PUMA act -4, NFkB binder inactive, p53 mut binder inactive, STAT3 SMM inactive and c-Myc SMM inactive.
Screening COc1ccc(-c2nc3ccccc3s2)cc1NC(=O)COc1cccc(C)c1 returned p53 PUMA act 66*.
C[C@H]1CCCCO[C@H](CN(C)Cc2ccncc2)[C@@H](C)CN([C@@H](C)CO)C(=O)c2cc(NC(=O)Nc3ccccc3)ccc2O1 was read as p53 PUMA act -2, NFkB binder inactive, p53 mut binder inactive, STAT3 SMM inactive and c-Myc SMM inactive.
C[C@H](CO)N1C[C@H](C)[C@@H](CN(C)C(=O)Nc2cccc3ccccc23)Oc2ccc(N(C)C)cc2CC1=O was read as p53 PUMA act -6, NFkB binder inactive, p53 mut binder inactive, STAT3 SMM inactive and c-Myc SMM inactive.
Screening Cc1ccc(-c2nn(CC(=O)Nc3ccc(C)cc3C)c(=O)c3ccccc23)cc1 returned p53 PUMA act -42, NFkB binder inactive, p53 mut binder inactive, STAT3 SMM inactive and c-Myc SMM inactive.
c1ccc(-c2noc(COc3cccc4ccccc34)n2)nc1 was read as p53 PUMA act 87*.
Screening COC(=O)[C@]1(Cc2ccccc2)N=C(c2ccc(OCCCO)cc2)O[C@@H]1c1ccccc1N=[N+]=[N-] returned NFkB binder active, p53 mut binder active, STAT3 SMM inactive and c-Myc SMM inactive.
